Tests used:
Assay in all cases: thermal shift delta Tm vs DMSO control; higher = stronger stabilization (binding)
Details in all cases: 12.5 µM; protein concentration 2 µM
LOC_OS01G57100-cb003 = tested on: LOC_OS01G57100-cb003
Outline: (§1)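 Rice kinase domain constructs, made in E. coli and purified, were placed in 96-well plates at 2 μM in 19.5 μl of 100 mM potassium phosphate pH 7.5, 150 mM NaCl, 10% glycerol and 5 × SYPRO Orange, with compound in DMSO. A temperature ramp from 25°C to 95°C at 0.05°C/s was used for differential scanning fluorimetry. The melting temperature shift is a triplicate mean compared with DMSO-only protein, derived from Boltzmann fits.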

LOC_OS01G60330-cb001 = tested on: LOC_OS01G60330-cb001
Outline: as §1

LOC_OS01G60700-cb002 = tested on: LOC_OS01G60700-cb002
Outline: as §1

LOC_OS01G63280-cb003 = tested on: LOC_OS01G63280-cb003
Outline: as §1

LOC_OS01G67340-cb003 = tested on: LOC_OS01G67340-cb003
Outline: as §1

LOC_OS01G70970-cb002 = tested on: LOC_OS01G70970-cb002
Outline: as §1

LOC_OS02G07810-cb001 = tested on: LOC_OS02G07810-cb001
Outline: as §1

LOC_OS02G08530-cb003 = tested on: LOC_OS02G08530-cb003
Outline: as §1

LOC_OS02G14120-cb001 = tested on: LOC_OS02G14120-cb001
Outline: as §1

LOC_OS02G17970-cb001 = tested on: LOC_OS02G17970-cb001
Outline: as §1

LOC_OS02G45750-cb003 = tested on: LOC_OS02G45750-cb003
Outline: as §1

LOC_OS02G54510-cb004 = tested on: LOC_OS02G54510-cb004
Outline: as §1

LOC_OS03G04050-cb001 = tested on: LOC_OS03G04050-cb001
Outline: as §1

LOC_OS03G12390-cb001 = tested on: LOC_OS03G12390-cb001
Outline: as §1

LOC_OS03G27990-cb004 = tested on: LOC_OS03G27990-cb004
Outline: as §1

LOC_OS03G50450-cb001 = tested on: LOC_OS03G50450-cb001
Outline: as §1

LOC_OS03G50810-cb003 = tested on: LOC_OS03G50810-cb003
Outline: as §1

LOC_OS04G35114-cb001 = tested on: LOC_OS04G35114-cb001
Outline: as §1

LOC_OS04G38480-cb003 = tested on: T1, LOC_OS04G38480-cb003
T1 sequence (whole entry): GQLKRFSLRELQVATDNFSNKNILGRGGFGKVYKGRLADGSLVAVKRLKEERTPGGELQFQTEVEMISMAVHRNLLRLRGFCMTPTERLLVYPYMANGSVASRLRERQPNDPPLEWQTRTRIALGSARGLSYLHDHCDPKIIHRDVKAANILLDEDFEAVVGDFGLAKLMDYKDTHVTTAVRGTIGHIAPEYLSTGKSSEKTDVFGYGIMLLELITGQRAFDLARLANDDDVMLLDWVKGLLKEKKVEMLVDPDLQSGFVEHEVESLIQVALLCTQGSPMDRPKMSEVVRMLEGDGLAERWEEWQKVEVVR
Outline: as §1

LOC_OS04G41100-cb001 = tested on: T2, LOC_OS04G41100-cb001
T2 sequence (whole entry): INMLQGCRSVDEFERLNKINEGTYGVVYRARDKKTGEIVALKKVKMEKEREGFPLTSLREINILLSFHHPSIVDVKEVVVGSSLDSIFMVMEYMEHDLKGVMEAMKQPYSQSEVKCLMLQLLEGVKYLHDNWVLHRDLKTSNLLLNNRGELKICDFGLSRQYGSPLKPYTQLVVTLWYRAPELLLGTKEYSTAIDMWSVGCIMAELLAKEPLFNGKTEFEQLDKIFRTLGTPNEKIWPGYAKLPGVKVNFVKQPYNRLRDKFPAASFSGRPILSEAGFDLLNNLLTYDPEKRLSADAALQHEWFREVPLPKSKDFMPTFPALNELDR
Outline: as §1
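Note: purified Escherichia coli-expressed rice kinase domain construct.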

Row | SMILES | thermal shift delta Tm (LOC_OS01G57100-cb003) [°C] | thermal shift delta Tm (LOC_OS01G60330-cb001) [°C] | thermal shift delta Tm (LOC_OS01G60700-cb002) [°C] | thermal shift delta Tm (LOC_OS01G63280-cb003) [°C] | thermal shift delta Tm (LOC_OS01G67340-cb003) [°C] | thermal shift delta Tm (LOC_OS01G70970-cb002) [°C] | thermal shift delta Tm (LOC_OS02G07810-cb001) [°C] | thermal shift delta Tm (LOC_OS02G08530-cb003) [°C] | thermal shift delta Tm (LOC_OS02G14120-cb001) [°C] | thermal shift delta Tm (LOC_OS02G17970-cb001) [°C] | thermal shift delta Tm (LOC_OS02G45750-cb003) [°C] | thermal shift delta Tm (LOC_OS02G54510-cb004) [°C] | thermal shift delta Tm (LOC_OS03G04050-cb001) [°C] | thermal shift delta Tm (LOC_OS03G12390-cb001) [°C] | thermal shift delta Tm (LOC_OS03G27990-cb004) [°C] | thermal shift delta Tm (LOC_OS03G50450-cb001) [°C] | thermal shift delta Tm (LOC_OS03G50810-cb003) [°C] | thermal shift delta Tm (LOC_OS04G35114-cb001) [°C] | thermal shift delta Tm (LOC_OS04G38480-cb003) [°C] | thermal shift delta Tm (LOC_OS04G41100-cb001) [°C]
1 | Cn1cc(-c2ccc3c(c2)CCN3C(=O)Cc2cccc(C(F)(F)F)c2)c2c(N)ncnc21 | 1.46 | -0.42 | 0.15 | 9.43 | 3.52 | 0.54 | 0.74 | 1.06 | 3.86 | 0.57 | 4.4 | 2.71 | 0.45 | 0.39 | 0.12 | 0 | 0.95 | 2.08 | 1.08 | 1.28
2 | CC1(C)CNc2cc(NC(=O)c3cccnc3NCc3ccncc3)ccc21 [Motesanib Diphosphate (AMG-706)] | 1.3 | 1.28 | 1.09 | 8.62 | -0.45 | 0.75 | 0.59 | 0.61 | -0.17 | 0.6 | -0.06 | 1.49 | 0.4 | -0.39 | 0.2 | -0.1 | 0.3 | 0.51 | 0.65 | 0.6
3 | COc1ccc(-c2ccc3c(N4CCOCC4)nc(N4C[C@@H](C)O[C@@H](C)C4)nc3n2)cc1CO | 0.55 | 0.67 | 0.28 | -0.12 | -0.53 | -0.02 | 0.61 | 0.4 | -0.18 | 0.46 | 0.16 | -0.13 | -0.03 | 0.03 | 0.02 | -0.08 | -0.07 | 0.21 | 0.34 | 0.27
4 | O=c1ncn2nc(Sc3ccc(F)cc3F)ccc2c1-c1c(Cl)cccc1Cl | 1.7 | 0.91 | 0.86 | 0.47 | -0.29 | 0.12 | 0.79 | 0.67 | 0.31 | 0.56 | 0.54 | -0.07 | 0.23 | 0.07 | -0.01 | 0.15 | 0.34 | 0.66 | 1.17 | 0.55
5 | NC(=O)c1cnc(N[C@@H]2CCCC[C@@H]2N)nc1Nc1cccc(-n2nccn2)c1 | 2.55 | 0.94 | 1.04 | 0.28 | 0.99 | 2.19 | -0.28 | 4.36 | 2.99 | 1.5 | 2.02 | 2.55 | 0.07 | 1.42 | 1.98 | 3.61 | 0.99 | 1.31 | 0.85 | 0.63
6 | Cc1ccc(NC(=O)Nc2cc(C(F)(F)F)ccc2F)cc1Nc1ccc2c(c1)NC(=O)/C2=C\c1ccc[nH]1 | 2.33 | 1.66 | 0.91 | 2.05 | 1.55 | 1.83 | 3.74 | -2.7 | 0.57 | 1.85 | 0.48 | -0.12 | 1.3 | 1.34 | 0.77 | 1.31 | 1.99 | -0.61 | -1.28 | 0.8
